The values below come from the supplement of paper PMC12645437, “Orthogonal IMiD-Degron Pairs Induce Selective Protein Degradation in Cells” (ACS Chemical Biology, 2025).

Over roughly 8,300 sequences, “log2 fold change of degron read counts, EGFP-low vs EGFP+ sorted cells (limma voom), compound-induced degradation” has its median near -1.1; the highest 2% begin near 3.2. The sample as a whole holds a higher share of the highest values than the screen did.

The target in this experiment is T1, CRBN, Q96SW2.
T1 chain: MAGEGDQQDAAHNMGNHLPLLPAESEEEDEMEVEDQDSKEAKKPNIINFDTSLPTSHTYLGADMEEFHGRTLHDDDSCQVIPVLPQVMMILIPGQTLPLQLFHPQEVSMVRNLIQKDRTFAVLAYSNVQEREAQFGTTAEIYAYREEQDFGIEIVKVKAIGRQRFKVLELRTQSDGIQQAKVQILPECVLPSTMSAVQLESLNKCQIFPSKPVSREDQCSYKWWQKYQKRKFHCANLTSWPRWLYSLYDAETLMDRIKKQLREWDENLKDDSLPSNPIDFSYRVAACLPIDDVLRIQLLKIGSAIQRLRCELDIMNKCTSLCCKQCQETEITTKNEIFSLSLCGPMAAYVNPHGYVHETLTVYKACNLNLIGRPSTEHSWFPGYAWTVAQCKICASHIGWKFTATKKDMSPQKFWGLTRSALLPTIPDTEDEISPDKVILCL
As to the kind of experiment: log2 fold change of degron read counts, EGFP-low vs EGFP+ sorted cells (limma voom), compound-induced degradation; higher = more compound-induced degradation of the degron-EGFP fusion; degrons are variants of IKZF1/3 zinc finger 2; compound dose not given here. The following applies: Jurkat, 18 h.

[1] abbreviates: compound: compound 19 (5-tert-butyl-thalidomide).
Where [2] appears, read: compound: compound 22 (5-morpholino-thalidomide).
[3] abbreviates: compound: compound 33 (diphenyl IMiD analogue).
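Note: pooled lentiviral library of zinc finger degron-EGFP fusions in mCherry-positive Jurkat cells, FACS-sorted after compound exposure, with degron abundance counted by next-generation sequencing.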

B1: 46F_47F_49P_50I_52G_53A_54G_55F_67L_, Q9UKT9 (peptide)
chain: FFCPICGAGFTQKGNLLRHIKL
B1: the “log2 fold change of degron read counts” value under setting [1] is 3.02, the “log2 fold change of degron read counts” value under setting [2] worked out at 2.16, the “log2 fold change of degron read counts” value under setting [3] was 1.63 and the “log2 fold change of degron read counts” value (compound: thalidomide) was found to be 0.485.

B2: 46F_47M_49E_50V_52G_53A_54V_55F_67L_, Q9UKT9 (peptide)
chain: FMCEVCGAVFTQKGNLLRHIKL
Turning to B2, the “log2 fold change of degron read counts” value was -1.47 under setting [1], -0.776 under setting [2], 2.27 under setting [3] and 0.961 (compound: thalidomide).

B3: 46F_47E_49E_50V_52G_53A_54V_55F_67L_, Q9UKT9 (peptide)
chain: FECEVCGAVFTQKGNLLRHIKL
As for B3, the “log2 fold change of degron read counts” value is -0.492 under setting [1], -0.885 under setting [2], 1.58 under setting [3] and 2.31 (compound: thalidomide).

B4: 46F_47Y_49E_50V_52G_53A_54V_55F_67L_, Q9UKT9 (peptide)
chain: FYCEVCGAVFTQKGNLLRHIKL
Turning to B4, the “log2 fold change of degron read counts” value under setting [1] worked out at 3.58, the “log2 fold change of degron read counts” value under setting [2] was found to be 3.79, the “log2 fold change of degron read counts” value under setting [3] was 2.82 and the “log2 fold change of degron read counts” value (compound: thalidomide) is 0.689.

B5: 46F_47V_49D_50V_52G_53A_54D_55F_67L_, Q9UKT9 (peptide)
chain: FVCDVCGADFTQKGNLLRHIKL
For the sequence B5, the “log2 fold change of degron read counts” value by setting is: under setting [1], -2.64; under setting [2], -1.98; under setting [3], -2.16; (compound: thalidomide) -1.73.

B6: 46F_47L_49E_50I_52G_53A_54T_55F_67L_, Q9UKT9 (peptide)
chain: FLCEICGATFTQKGNLLRHIKL
In the case of B6, the “log2 fold change of degron read counts” value by setting is: under setting [1], -1.3; under setting [2], -1.41; under setting [3], 0.852; (compound: thalidomide) 1.8.

B7: 46F_47Y_49E_50I_52G_53A_54T_55F_67L_, Q9UKT9 (peptide)
chain: FYCEICGATFTQKGNLLRHIKL
As to B7, the “log2 fold change of degron read counts” value reads like this: under setting [1], 3.58; under setting [2], 4.05; under setting [3], 2.59; (compound: thalidomide) 1.19.

B8: 46F_47R_49E_50I_52G_53A_54T_55F_67L_, Q9UKT9 (peptide)
chain: FRCEICGATFTQKGNLLRHIKL
Turning to B8, the “log2 fold change of degron read counts” value is, setting by setting: under setting [1], -0.98; under setting [2], -0.654; under setting [3], 1.54; (compound: thalidomide) 1.42.

B9: 46F_47M_49E_50I_52G_53A_54T_55F_67L_, Q9UKT9 (peptide)
chain: FMCEICGATFTQKGNLLRHIKL
B9: the “log2 fold change of degron read counts” value runs as follows: under setting [1], -1.21; under setting [2], -0.67; under setting [3], 2.2; (compound: thalidomide) 1.15.

B10: 46F_47T_49E_50I_52G_53A_54T_55F_67L_, Q9UKT9 (peptide)
chain: FTCEICGATFTQKGNLLRHIKL
On to B10, for which the “log2 fold change of degron read counts” value was 0.577 under setting [1], 2.27 under setting [2], 2.39 under setting [3] and 2.99 (compound: thalidomide).

B11: 46F_47A_49E_50I_52G_53A_54T_55F_67L_, Q9UKT9 (peptide)
chain: FACEICGATFTQKGNLLRHIKL
B11: the “log2 fold change of degron read counts” value under setting [1] was 3.33, the “log2 fold change of degron read counts” value under setting [2] amounted to 2.04, the “log2 fold change of degron read counts” value under setting [3] was determined as 0.691 and the “log2 fold change of degron read counts” value (compound: thalidomide) was 0.374.

B12: 46F_47K_49E_50I_52G_53A_54T_55F_67L_, Q9UKT9 (peptide)
chain: FKCEICGATFTQKGNLLRHIKL
For the sequence B12, the “log2 fold change of degron read counts” value is, setting by setting: under setting [1], -1.26; under setting [2], -3.54; under setting [3], -2.61; (compound: thalidomide) -1.06.

B13: 46F_47S_49E_50I_52G_53A_54T_55F_67L_, Q9UKT9 (peptide)
chain: FSCEICGATFTQKGNLLRHIKL
Consider B13, for which the “log2 fold change of degron read counts” value is, setting by setting: under setting [1], 2.83; under setting [2], 2.57; under setting [3], 1.79; (compound: thalidomide) 1.36.

B14: 46F_47F_49E_50I_52G_53A_54T_55F_67L_, Q9UKT9 (peptide)
chain: FFCEICGATFTQKGNLLRHIKL
As to B14, the “log2 fold change of degron read counts” value is 3.27 under setting [1], 3.8 under setting [2], 1.79 under setting [3] and 1.49 (compound: thalidomide).

B15: 46F_47Q_49E_50I_52G_53A_54T_55F_67L_, Q9UKT9 (peptide)
chain: FQCEICGATFTQKGNLLRHIKL
Take B15: the “log2 fold change of degron read counts” value runs as follows: under setting [1], 0.665; under setting [2], 2.58; under setting [3], 2.4; (compound: thalidomide) 3.26.

B16: 46F_47C_49E_50I_52G_53A_54T_55F_67L_, Q9UKT9 (peptide)
chain: FCCEICGATFTQKGNLLRHIKL
Regarding B16, the “log2 fold change of degron read counts” value reads like this: under setting [1], 2.13; under setting [2], 2.25; under setting [3], 2.55; (compound: thalidomide) 2.33.

B17: 46F_47D_49E_50I_52G_53A_54T_55F_67L_, Q9UKT9 (peptide)
chain: FDCEICGATFTQKGNLLRHIKL
For the sequence B17, the “log2 fold change of degron read counts” value reads like this: under setting [1], 1.71; under setting [2], 0.141; under setting [3], 0.186; (compound: thalidomide) 0.436.

B18: 46L_47N_49N_50Q_52G_53F_54H_55C_67L_, Q9UKT9 (peptide)
chain: LNCNQCGFHCTQKGNLLRHIKL
As to B18, the “log2 fold change of degron read counts” value was -1.47 under setting [1], -2.01 under setting [2], -1.68 under setting [3] and -1.54 (compound: thalidomide).

B19: 46F_47G_49E_50I_52G_53R_54Q_55F_67L_, Q9UKT9 (peptide)
chain: FGCEICGRQFTQKGNLLRHIKL
In the case of B19, the “log2 fold change of degron read counts” value is, setting by setting: under setting [1], -0.21; under setting [2], -0.999; under setting [3], -1.15; (compound: thalidomide) -1.42.

B20: 46F_47S_49P_50I_52G_53R_54C_55F_67L_, Q9UKT9 (peptide)
chain: FSCPICGRCFTQKGNLLRHIKL
With B20, the “log2 fold change of degron read counts” value is, setting by setting: under setting [1], -0.773; under setting [2], -1.2; under setting [3], 0.835; (compound: thalidomide) -0.39.

B21: 46F_47Y_49D_50Q_52G_53A_54F_55F_67L_, Q9UKT9 (peptide)
chain: FYCDQCGAFFTQKGNLLRHIKL
Take B21: the “log2 fold change of degron read counts” value by setting is: under setting [1], -0.965; under setting [2], -1.17; under setting [3], -1.35; (compound: thalidomide) -2.48.

B22: 46F_47L_49E_50I_52G_53R_54I_55F_67L_, Q9UKT9 (peptide)
chain: FLCEICGRIFTQKGNLLRHIKL
Turning to B22, the “log2 fold change of degron read counts” value runs as follows: under setting [1], -1.35; under setting [2], -1.7; under setting [3], -0.45; (compound: thalidomide) -0.0614.

B23: 46F_47R_49N_50Q_52G_53A_54V_55F_67L_, Q9UKT9 (peptide)
chain: FRCNQCGAVFTQKGNLLRHIKL
B23: the “log2 fold change of degron read counts” value was -2.12 under setting [1], -2.1 under setting [2], -1.19 under setting [3] and -1.75 (compound: thalidomide).

B24: 46F_47L_49E_50I_52G_53R_54N_55F_67L_, Q9UKT9 (peptide)
chain: FLCEICGRNFTQKGNLLRHIKL
Turning to B24, the “log2 fold change of degron read counts” value reads like this: under setting [1], -2.29; under setting [2], -2.99; under setting [3], -1.84; (compound: thalidomide) -0.409.

B25: 46F_47V_49N_50V_52G_53A_54H_55F_67L_, Q9UKT9 (peptide)
chain: FVCNVCGAHFTQKGNLLRHIKL
On to B25, for which the “log2 fold change of degron read counts” value reads like this: under setting [1], -1.72; under setting [2], -0.867; under setting [3], 0.0144; (compound: thalidomide) -0.327.

B26: 46F_47A_49P_50Q_52G_53A_54K_55F_67L_, Q9UKT9 (peptide)
chain: FACPQCGAKFTQKGNLLRHIKL
Regarding B26, the “log2 fold change of degron read counts” value is 1.62 under setting [1], -1.34 under setting [2], -2.13 under setting [3] and -1.03 (compound: thalidomide).

B27: 46F_47E_49P_50I_52G_53H_54A_55F_67L_, Q9UKT9 (peptide)
chain: FECPICGHAFTQKGNLLRHIKL
Turning to B27, the “log2 fold change of degron read counts” value runs as follows: under setting [1], -2.37; under setting [2], -2.63; under setting [3], -1.62; (compound: thalidomide) -1.53.

B28: 46F_47S_49N_50I_52G_53A_54G_55F_67L_, Q9UKT9 (peptide)
chain: FSCNICGAGFTQKGNLLRHIKL
Take B28: the “log2 fold change of degron read counts” value is, setting by setting: under setting [1], 1.15; under setting [2], 0.769; under setting [3], 0.918; (compound: thalidomide) 0.088.
